An excerpt weighted towards active compounds, which were near 1.7% of everything screened.
PABP polyA inh: PABP-poly(A) binding inhibition; calls only at 35 µM; 290,000 tested, 1% active; PABP-poly(A) RNA binding, fluorescence polarization;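 also: calls also rest on retests at 20 µM and on dose response follow-up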
eIF4H FP inh: inhibitors of RNA binding by human eIF4H | 290,000 tested, 0.94% active | AID 2012 | Q15056 | inhibition, % at 35 µM | eIF4H fluorescence polarization binding assay;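 also: calls also rest on retests at 20 µM and on dose response follow-up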
EBV gp42 block: EBV gp42 inhibition; AID 1085; Q1HVG2; Fluorescence polarization binding assay, mP read-out; inhibition, % (tested at 21.74 µM); 220,000 tested, 0.42% active; in the data active = inhibition above about 50%
Target sequence (Q1HVG2 whole entry, looked up): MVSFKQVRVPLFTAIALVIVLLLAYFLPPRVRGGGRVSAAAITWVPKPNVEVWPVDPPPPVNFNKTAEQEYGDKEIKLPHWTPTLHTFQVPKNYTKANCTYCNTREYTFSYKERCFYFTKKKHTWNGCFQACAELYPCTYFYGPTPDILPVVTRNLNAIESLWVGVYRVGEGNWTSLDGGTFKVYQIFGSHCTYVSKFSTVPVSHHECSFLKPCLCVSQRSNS
MLLE-PAM2 inh: blocks PAM2 peptide binding to the PABP1 MLLE domain; 360,000 tested, 0.36% active; AID 588489; GST-MLLE / FITC-PAM2 fluorescence polarization; inhibition, % at 20 µM; in the data active = inhibition above about 35%, passing the limit was not always enough;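 also: plate controls were DMSO wells with GST-MLLE for no effect and wells lacking GST-MLLE protein for full effect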
eIF4E 4G PPI: eIF4E/eIF4G interaction inhibition in translation initiation; P63073+Q04637; TR-FRET eIF4E-eIF4GI(517-606) binding, 2 h; inhibition, % at 21.7 µM; 220,000 tested, 0.37% active; AID 782;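 active = inhibition above about 30%, limit read from the data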;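 also: 0% = full FRET control wells and 100% = background wells lacking eIF4GI fragment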
* = called active by the depositor; [ ] = another dose, or the depositor's remark. Unless noted, no rule for the calls is given here.

What do the screens show for `CC(=O)n1c2ccccc2c2c1c1ccccc1n2C`?
PABP polyA inh: inactive; eIF4H FP inh: 6.5; EBV gp42 block: 6.2; MLLE-PAM2 inh: 66.3*; eIF4E 4G PPI: -8.3

Results for Cc1nn(C)c(C)c1CN(C)C(=O)C1(C)CC1(Br)Br (configuration not stated) ?
PABP polyA inh: inactive; eIF4H FP inh: 1.1; EBV gp42 block: 2.2; MLLE-PAM2 inh: 8.4; eIF4E 4G PPI: 12.9

What do the screens show for `Cc1ccnc(NC(=O)Cc2ccc(F)cc2)n1`?
PABP polyA inh: inactive; eIF4H FP inh: -6.9; EBV gp42 block: -9.8; MLLE-PAM2 inh: -14.2; eIF4E 4G PPI: 85.0*

How did NC(=O)COc1ccc(-n2cnnn2)cc1 do in these assays?
PABP polyA inh: inactive; eIF4H FP inh: 92.5*; EBV gp42 block: 28.1; MLLE-PAM2 inh: 2.4; eIF4E 4G PPI: 21.9

How did CC(=O)c1c(C(=O)O)c2ccccc2[nH]c1=O do in these assays?
PABP polyA inh: inactive; eIF4H FP inh: 4.8; EBV gp42 block: 2.3; MLLE-PAM2 inh: -8.2; eIF4E 4G PPI: 92.2*

Results for O=C(O)/C=C\C(=O)O ?
MLLE-PAM2 inh: -1.3

How did CCOC(=O)N1CCC(N2Cc3cccc(C(=O)Nc4ccccc4OC)c3C2=O)CC1 do in these assays?
PABP polyA inh: inactive; eIF4H FP inh: 3.3; MLLE-PAM2 inh: -3.3

Results for CCOC(=O)C(=O)C1=C(N2CCOCC2)/C(=C\c2cccc([N+](=O)[O-])c2)CC1 ?
PABP polyA inh: active; eIF4H FP inh: 79.9; EBV gp42 block: -4.7; MLLE-PAM2 inh: 0.8; eIF4E 4G PPI: 4.8

Results for CC1CCCN(C(=O)c2ccc(Br)c(S(=O)(=O)N3CCOCC3)c2)C1 (configuration not stated) ?
MLLE-PAM2 inh: 4.1

What do the screens show for `Nc1c(-c2ccccc2)sc2ccc3ccccc3[n+]12`?
PABP polyA inh: inactive; eIF4H FP inh: -18.2; MLLE-PAM2 inh: 38.9*

How did Cc1ccc(N2C(=O)c3cccc4c(Oc5ccccc5[N+](=O)[O-])ccc(c34)C2=O)c(C)c1 do in these assays?
PABP polyA inh: inactive; eIF4H FP inh: 33.7; EBV gp42 block: 0.1; MLLE-PAM2 inh: 14.7; eIF4E 4G PPI: -3.3

How did O=C1CC(=O)NC(SCC(=O)Nc2ccccc2[N+](=O)[O-])=N1 do in these assays?
PABP polyA inh: active; eIF4H FP inh: 78.4*; MLLE-PAM2 inh: 10.0

Results for Oc1c(C(c2ccccc2Cl)N2CCCC2)ccc2cccnc12 (configuration not stated) ?
PABP polyA inh: inactive; eIF4H FP inh: 14.6; EBV gp42 block: -15.3; MLLE-PAM2 inh: 18.2; eIF4E 4G PPI: 9.9

What do the screens show for `C/C(=N\NC(=O)c1ccccc1O)C1C(=O)c2ccccc2C1=O`?
PABP polyA inh: inactive; eIF4H FP inh: 11.6; EBV gp42 block: -18.2; MLLE-PAM2 inh: -8.2; eIF4E 4G PPI: 1.2

How did CCN1C=C(Cc2ccccc2C)C2=C(C1)C(c1ccccc1C)C(C#N)=C(N)O2 (configuration not stated) do in these assays?
PABP polyA inh: active; eIF4H FP inh: 19.8; EBV gp42 block: 12.8; MLLE-PAM2 inh: -5.1; eIF4E 4G PPI: -1.7

How did C/C(=N/Nc1ccc(C(=O)O)cc1)c1ccc2c(c1)Nc1ccccc1S2 do in these assays?
MLLE-PAM2 inh: 0.5

What do the screens show for `Nc1ccc2ncccc2c1N`?
PABP polyA inh: active; eIF4H FP inh: 87.4*; MLLE-PAM2 inh: 10.7

How did O=C(Oc1ccccc1)c1ccc(-n2cnnn2)cc1 do in these assays?
PABP polyA inh: inactive; eIF4H FP inh: 11.6; EBV gp42 block: -18.0; MLLE-PAM2 inh: -11.0; eIF4E 4G PPI: -6.5

How did CN1CCCCc2c1[nH]c1ccccc1c2=O do in these assays?
PABP polyA inh: active; eIF4H FP inh: 59.1*; EBV gp42 block: -11.6; MLLE-PAM2 inh: 15.2; eIF4E 4G PPI: 3.0

What do the screens show for `CCOc1ccc(S(=O)(=O)N/N=C(\C)C2CCCCC2)cc1`?
PABP polyA inh: active; eIF4H FP inh: 71.1*; EBV gp42 block: -0.9; MLLE-PAM2 inh: 8.0; eIF4E 4G PPI: -2.1

How did Cc1ccc(C)c(S(=O)(=O)Nc2ccc(O)c(Sc3ncn[nH]3)c2)c1 do in these assays?
PABP polyA inh: active; eIF4H FP inh: 79.2*; EBV gp42 block: -25.6; MLLE-PAM2 inh: 17.8; eIF4E 4G PPI: 6.7

Results for O=C(O)c1ccc2c(c1)NC(=O)C(N1CCCC1)S2 (configuration not stated) ?
PABP polyA inh: inactive; eIF4H FP inh: 49.3; EBV gp42 block: 32.7; MLLE-PAM2 inh: 54.8*; eIF4E 4G PPI: 0.9

Results for Cc1nc(NCCc2ccccc2)sc1C(=O)N(C)C ?
PABP polyA inh: inactive; eIF4H FP inh: -17.2; MLLE-PAM2 inh: -11.4

Results for C=CCn1c(-c2cc(OC)c(OC)c(OC)c2)n[nH]c1=S ?
PABP polyA inh: inactive; eIF4H FP inh: 12.3; EBV gp42 block: -15.5; MLLE-PAM2 inh: -24.0; eIF4E 4G PPI: 43.9*

What do the screens show for `CN(C)S(=O)(=O)c1ccc(C(=O)OCC(=O)NCc2ccco2)cc1`?
PABP polyA inh: inconclusive; eIF4H FP inh: 69.2*; EBV gp42 block: -10.3; MLLE-PAM2 inh: -15.1; eIF4E 4G PPI: 8.1

Results for COC(=O)C1=C(C)N=c2s/c(=C/c3ccoc3)c(=O)n2C1c1ccccc1 (configuration not stated) ?
PABP polyA inh: active; eIF4H FP inh: 83.0*; EBV gp42 block: -38.9; MLLE-PAM2 inh: -115.3; eIF4E 4G PPI: 8.7

What do the screens show for `COc1cc(/C=C/C(=O)Nc2nnc(C(C)(C)C)s2)cc(OC)c1OC`?
PABP polyA inh: inactive; eIF4H FP inh: -12.7; EBV gp42 block: 4.2; MLLE-PAM2 inh: 41.3*; eIF4E 4G PPI: -0.6

How did COCCN(C(=O)/C=C/c1ccccc1)c1nnc(-c2cccnc2)s1 do in these assays?
PABP polyA inh: active; eIF4H FP inh: 51.5; EBV gp42 block: -1.8; MLLE-PAM2 inh: -13.5; eIF4E 4G PPI: -4.5

How did CN1CCN(CCCNC(=O)c2ccc(/C=C3/Sc4ccccc4N(Cc4cccc(Cl)c4)C3=O)cc2)CC1 do in these assays?
PABP polyA inh: inactive; eIF4H FP inh: -7.7; EBV gp42 block: -0.4; MLLE-PAM2 inh: 2.9; eIF4E 4G PPI: 18.4

How did Cn1cc(C(=O)N/N=C/C(Br)=C/c2ccccc2)ccc1=O do in these assays?
PABP polyA inh: inactive; eIF4H FP inh: -1.6; EBV gp42 block: -12.2; MLLE-PAM2 inh: -18.3; eIF4E 4G PPI: -3.9

Results for CCN(c1ccccc1)S(=O)(=O)c1ccc2c(c1)N(C(C)=O)CCS2 ?
PABP polyA inh: inactive; eIF4H FP inh: -6.0; MLLE-PAM2 inh: 0.6
